About 7,900 targets were measured; listed, in parts, are those with a hit and a random draw of the rest. About 0.6% of all pairs of compound and target were hits.
Each target was assayed with CCn1cc(-c2ccnc3[nH]c(-c4cccc(CN(C)C)c4)cc23)c(-c2ccc(NC(=O)N(C)C)cc2)n1 (assay: log2 fold change, soluble protein after heating vs DMSO (PISA); higher = thermal stabilisation; K562 cells, 10 uM, 30 min; active = over 0.2 and 3.5 SD of the protein, either way, in both replicates (recomputed)).
Procedure, shortened: (§1)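 K562 cells at 2×10^6 cells/mL were exposed to 10 μM compound for 30 min, then aliquots were heated for 3 min across 48°C-58°C, pooled, and extracted in PBS containing 0.5% NP-40 at 4°C. The supernatant after 21,000xg for 90 min was taken as soluble protein and measured by TMTpro 16plex LC-MS/MS with channel sums equalised. Thermal stability is reported relative to control samples, with values from duplicates. Fold changes are given on a log2 scale.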

Sequence of UniProt Q53GQ0 (Q53GQ0 whole entry, looked up): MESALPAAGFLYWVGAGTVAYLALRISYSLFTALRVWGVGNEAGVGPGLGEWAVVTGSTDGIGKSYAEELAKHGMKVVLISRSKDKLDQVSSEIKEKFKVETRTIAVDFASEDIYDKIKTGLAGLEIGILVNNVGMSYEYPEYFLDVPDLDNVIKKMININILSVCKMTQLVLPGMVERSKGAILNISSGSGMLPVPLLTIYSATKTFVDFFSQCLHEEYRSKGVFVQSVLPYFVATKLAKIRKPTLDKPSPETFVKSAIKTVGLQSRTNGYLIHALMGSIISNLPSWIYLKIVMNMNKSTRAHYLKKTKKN
Sequence of UniProt O76003 (O76003 whole entry, looked up): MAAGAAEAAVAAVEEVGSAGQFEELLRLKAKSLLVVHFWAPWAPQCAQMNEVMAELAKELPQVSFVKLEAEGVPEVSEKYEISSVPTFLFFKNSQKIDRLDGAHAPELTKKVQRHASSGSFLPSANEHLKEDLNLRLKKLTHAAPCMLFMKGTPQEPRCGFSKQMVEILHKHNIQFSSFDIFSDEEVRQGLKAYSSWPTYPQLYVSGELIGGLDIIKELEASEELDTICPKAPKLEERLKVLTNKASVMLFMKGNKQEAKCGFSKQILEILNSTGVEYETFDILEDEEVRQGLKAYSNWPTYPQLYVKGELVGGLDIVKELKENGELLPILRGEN
Sequence of UniProt O00458 (O00458 whole entry, looked up): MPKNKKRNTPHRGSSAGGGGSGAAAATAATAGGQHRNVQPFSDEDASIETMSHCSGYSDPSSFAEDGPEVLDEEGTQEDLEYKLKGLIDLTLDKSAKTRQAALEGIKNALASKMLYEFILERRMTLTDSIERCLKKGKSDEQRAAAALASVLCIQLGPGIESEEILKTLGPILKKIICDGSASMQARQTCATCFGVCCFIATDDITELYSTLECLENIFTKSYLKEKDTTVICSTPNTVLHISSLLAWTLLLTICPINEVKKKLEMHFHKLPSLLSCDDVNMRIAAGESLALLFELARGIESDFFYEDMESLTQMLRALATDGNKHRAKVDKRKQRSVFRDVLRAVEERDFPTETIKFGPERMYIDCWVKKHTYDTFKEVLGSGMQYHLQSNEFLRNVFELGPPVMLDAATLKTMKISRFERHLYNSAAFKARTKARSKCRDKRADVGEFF
Sequence of UniProt Q92917 (Q92917 whole entry, looked up): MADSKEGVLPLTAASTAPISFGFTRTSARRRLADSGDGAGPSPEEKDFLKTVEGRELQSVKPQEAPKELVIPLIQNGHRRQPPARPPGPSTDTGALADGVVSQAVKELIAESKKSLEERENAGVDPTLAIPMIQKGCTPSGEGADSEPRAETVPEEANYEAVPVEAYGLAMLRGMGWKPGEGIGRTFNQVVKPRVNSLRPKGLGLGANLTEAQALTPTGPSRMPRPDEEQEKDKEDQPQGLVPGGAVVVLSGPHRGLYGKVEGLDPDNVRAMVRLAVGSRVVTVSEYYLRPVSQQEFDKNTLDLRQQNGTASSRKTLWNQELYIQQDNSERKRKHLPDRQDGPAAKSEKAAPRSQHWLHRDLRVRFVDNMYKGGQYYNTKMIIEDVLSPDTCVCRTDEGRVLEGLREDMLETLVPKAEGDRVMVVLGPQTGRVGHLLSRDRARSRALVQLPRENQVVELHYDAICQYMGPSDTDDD
Sequence of UniProt Q92538 (Q92538 whole entry, looked up): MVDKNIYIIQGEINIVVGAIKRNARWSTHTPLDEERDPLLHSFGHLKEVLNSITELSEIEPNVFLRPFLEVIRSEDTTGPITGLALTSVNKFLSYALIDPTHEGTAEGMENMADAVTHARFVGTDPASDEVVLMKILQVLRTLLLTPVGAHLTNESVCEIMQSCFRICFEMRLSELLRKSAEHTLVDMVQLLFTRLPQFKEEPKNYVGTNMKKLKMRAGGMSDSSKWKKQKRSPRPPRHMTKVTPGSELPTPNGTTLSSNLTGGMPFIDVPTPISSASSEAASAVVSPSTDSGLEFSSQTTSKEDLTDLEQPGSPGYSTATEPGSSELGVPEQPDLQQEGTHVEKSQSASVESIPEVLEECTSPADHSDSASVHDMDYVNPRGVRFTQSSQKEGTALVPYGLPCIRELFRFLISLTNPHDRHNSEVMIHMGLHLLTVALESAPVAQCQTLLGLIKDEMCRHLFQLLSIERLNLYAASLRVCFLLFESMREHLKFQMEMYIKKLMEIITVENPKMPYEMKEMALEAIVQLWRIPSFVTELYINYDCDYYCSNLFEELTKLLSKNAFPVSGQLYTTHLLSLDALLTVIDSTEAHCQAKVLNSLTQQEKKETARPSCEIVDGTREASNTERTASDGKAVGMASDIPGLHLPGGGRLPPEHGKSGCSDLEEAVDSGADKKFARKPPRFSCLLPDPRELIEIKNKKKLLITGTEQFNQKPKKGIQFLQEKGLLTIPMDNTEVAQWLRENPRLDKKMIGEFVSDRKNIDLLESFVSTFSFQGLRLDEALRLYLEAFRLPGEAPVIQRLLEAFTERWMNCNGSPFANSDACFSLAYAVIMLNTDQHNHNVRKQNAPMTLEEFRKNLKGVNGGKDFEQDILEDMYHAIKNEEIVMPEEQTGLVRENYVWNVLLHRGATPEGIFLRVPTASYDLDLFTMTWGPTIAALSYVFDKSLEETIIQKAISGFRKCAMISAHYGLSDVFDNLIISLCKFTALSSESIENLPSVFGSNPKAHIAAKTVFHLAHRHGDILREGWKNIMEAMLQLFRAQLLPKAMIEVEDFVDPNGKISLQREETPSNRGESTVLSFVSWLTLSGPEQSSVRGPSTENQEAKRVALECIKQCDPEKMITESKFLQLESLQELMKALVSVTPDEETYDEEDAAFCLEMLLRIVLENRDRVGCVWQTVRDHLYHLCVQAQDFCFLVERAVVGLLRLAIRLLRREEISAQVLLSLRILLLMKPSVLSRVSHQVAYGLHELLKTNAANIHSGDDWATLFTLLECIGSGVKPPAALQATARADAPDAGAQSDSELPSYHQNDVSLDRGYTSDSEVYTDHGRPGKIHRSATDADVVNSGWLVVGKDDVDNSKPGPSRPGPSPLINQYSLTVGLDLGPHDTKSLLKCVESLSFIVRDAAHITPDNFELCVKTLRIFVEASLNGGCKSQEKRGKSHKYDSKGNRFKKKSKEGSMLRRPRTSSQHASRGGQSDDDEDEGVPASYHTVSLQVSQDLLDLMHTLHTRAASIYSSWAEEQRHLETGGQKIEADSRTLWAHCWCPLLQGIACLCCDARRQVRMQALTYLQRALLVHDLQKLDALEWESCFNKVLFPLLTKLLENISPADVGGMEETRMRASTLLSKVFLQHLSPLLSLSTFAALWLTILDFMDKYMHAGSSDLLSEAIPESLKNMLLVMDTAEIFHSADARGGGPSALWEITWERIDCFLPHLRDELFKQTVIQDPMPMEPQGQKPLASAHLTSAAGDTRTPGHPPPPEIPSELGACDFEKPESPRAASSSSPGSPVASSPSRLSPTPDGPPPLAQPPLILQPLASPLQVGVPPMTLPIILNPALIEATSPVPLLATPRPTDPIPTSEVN
Sequence of UniProt P30711 (P30711 whole entry, looked up): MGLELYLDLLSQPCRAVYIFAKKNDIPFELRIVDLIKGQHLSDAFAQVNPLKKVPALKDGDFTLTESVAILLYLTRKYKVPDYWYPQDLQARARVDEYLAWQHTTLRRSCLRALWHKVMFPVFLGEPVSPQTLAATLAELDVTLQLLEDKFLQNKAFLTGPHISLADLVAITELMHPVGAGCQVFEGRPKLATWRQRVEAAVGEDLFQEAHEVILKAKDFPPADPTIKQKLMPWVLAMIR
Sequence of UniProt Q8WUI4 (Q8WUI4 whole entry, looked up): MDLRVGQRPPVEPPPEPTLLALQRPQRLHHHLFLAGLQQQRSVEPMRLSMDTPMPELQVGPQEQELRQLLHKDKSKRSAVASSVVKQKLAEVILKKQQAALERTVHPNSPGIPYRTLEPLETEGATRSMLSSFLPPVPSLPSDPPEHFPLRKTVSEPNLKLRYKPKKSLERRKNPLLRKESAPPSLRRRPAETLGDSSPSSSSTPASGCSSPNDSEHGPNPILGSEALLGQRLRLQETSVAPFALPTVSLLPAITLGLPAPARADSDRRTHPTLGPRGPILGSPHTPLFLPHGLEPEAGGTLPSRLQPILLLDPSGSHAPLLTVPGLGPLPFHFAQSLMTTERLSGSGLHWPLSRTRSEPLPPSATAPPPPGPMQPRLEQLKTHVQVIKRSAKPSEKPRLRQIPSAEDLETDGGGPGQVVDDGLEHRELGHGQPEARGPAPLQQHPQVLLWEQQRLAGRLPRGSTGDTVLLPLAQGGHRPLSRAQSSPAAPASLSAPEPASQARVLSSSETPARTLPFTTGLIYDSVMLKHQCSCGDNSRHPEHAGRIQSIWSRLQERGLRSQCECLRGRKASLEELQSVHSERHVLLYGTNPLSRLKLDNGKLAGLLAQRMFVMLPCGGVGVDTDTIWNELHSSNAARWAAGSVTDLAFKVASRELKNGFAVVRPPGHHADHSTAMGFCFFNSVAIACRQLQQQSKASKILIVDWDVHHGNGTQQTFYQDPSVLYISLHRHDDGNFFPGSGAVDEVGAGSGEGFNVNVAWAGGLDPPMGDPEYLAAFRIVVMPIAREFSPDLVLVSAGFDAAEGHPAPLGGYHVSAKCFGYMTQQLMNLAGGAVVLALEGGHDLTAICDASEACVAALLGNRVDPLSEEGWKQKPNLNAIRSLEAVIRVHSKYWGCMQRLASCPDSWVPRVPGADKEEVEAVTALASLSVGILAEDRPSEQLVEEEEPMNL
Sequence of UniProt P15104 (P15104 whole entry, looked up): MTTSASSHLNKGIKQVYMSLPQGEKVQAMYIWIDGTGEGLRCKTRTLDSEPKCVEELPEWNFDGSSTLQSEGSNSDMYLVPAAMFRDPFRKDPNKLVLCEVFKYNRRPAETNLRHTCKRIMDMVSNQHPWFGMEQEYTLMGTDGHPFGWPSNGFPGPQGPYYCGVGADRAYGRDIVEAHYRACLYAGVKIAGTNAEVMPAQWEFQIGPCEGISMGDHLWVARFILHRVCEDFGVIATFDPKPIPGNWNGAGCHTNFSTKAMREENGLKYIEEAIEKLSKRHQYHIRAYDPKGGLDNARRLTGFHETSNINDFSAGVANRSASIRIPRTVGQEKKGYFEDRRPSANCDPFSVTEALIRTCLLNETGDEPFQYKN

log2 fold change, inactive:
FHOD1 (UniProt Q9Y613) 0.093, GLB1 (UniProt P16278) 0.057, HDGFL2 (UniProt Q7Z4V5) 0.015, FYB1 isoform 3 (UniProt O15117) -0.008, GSTT1 (UniProt P30711) 0.019, HEXA (UniProt P06865) -0.002, GLUL (UniProt P15104) 0.014, HNRNPH2 (UniProt P55795) 0, HK2 (UniProt P52789) 0.016, GMEB2 (UniProt Q9UKD1) -0.048, IFRD1 (UniProt O00458) -0.016, GAK (UniProt O14976) 0.11, HDAC7 isoform 5 (UniProt Q8WUI4) -0.058, HNRNPUL1 (UniProt Q9BUJ2) 0.004, HSD17B12 (UniProt Q53GQ0) -0.104, GBF1 (UniProt Q92538) -0.013, HSPA8 (UniProt E9PN89) 0.178, GOLGB1 isoform 2 (UniProt Q14789) 0.05, GLRX3 (UniProt O76003) -0.025, HMGN1 (UniProt P05114) 0.045, FKBP3 (UniProt Q00688) -0.001, HRC (UniProt P23327) -0.023, HEXB (UniProt P07686) 0.019, GYS1 (UniProt P13807) 0.139, FDXR isoform 7 (UniProt P22570) -0.144, GTF2B (UniProt Q00403) -0.015, GLYR1 (UniProt Q49A26) 0.026, GPKOW (UniProt Q92917) -0.049, GALC (UniProt P54803) 0.096

The targets below were run with CN(C)CC(=O)Nc1ccc2[nH]c(=O)c3ccccc3c2c1 in the same assay as above.
Procedure, shortened: as §1

log2 fold change, inactive:
FHOD1 (UniProt Q9Y613) -0.048, GLB1 (UniProt P16278) 0.002, HDGFL2 (UniProt Q7Z4V5) -0.011, FYB1 isoform 3 (UniProt O15117) 0.019, GSTT1 (UniProt P30711) -0.034, HEXA (UniProt P06865) -0.021, GLUL (UniProt P15104) -0.032, HS1BP3 (UniProt Q53T59) 0.012, ICMT (UniProt O60725) 0.061, HNRNPH2 (UniProt P55795) 0.069, GGA2 (UniProt Q9UJY4) -0.021, GBA2 (UniProt Q9HCG7) 0.027, HK2 (UniProt P52789) -0.001, GMEB2 (UniProt Q9UKD1) 0.018, IFRD1 (UniProt O00458) -0.143, GAK (UniProt O14976) 0.382, HDAC7 isoform 5 (UniProt Q8WUI4) 0.059, HNRNPUL1 (UniProt Q9BUJ2) 0.013, HSD17B12 (UniProt Q53GQ0) 0.01, GBF1 (UniProt Q92538) 0.069, HSPA8 (UniProt E9PN89) -0.139, GOLGB1 isoform 2 (UniProt Q14789) -0.061, GLRX3 (UniProt O76003) -0.011, HMGN1 (UniProt P05114) -0.094, FKBP3 (UniProt Q00688) 0.001, GDE1 (UniProt Q9NZC3) -0.049, HRC (UniProt P23327) 0.005, HEXB (UniProt P07686) 0, GYS1 (UniProt P13807) 0.029, FDXR isoform 7 (UniProt P22570) 0.012, GTF2B (UniProt Q00403) 0.147, GLYR1 (UniProt Q49A26) -0.038, GPKOW (UniProt Q92917) 0.039, IFITM3 (UniProt Q01628) 0.175, GALC (UniProt P54803) 0.01

From the supplement of paper PMC10849652
